# Results taken from PubChem BioAssay (NCATS).
# Where “and” joins values, the source holds several entries; their conditions need not be identical. Equal entries are not always repeated. Records with an inconclusive call do not appear. Where a call stands in place of a potency, no number is given. Calls of active or inactive are those of the source. Calls follow the shape of the full dose curve; tested in HEK293 reporter line.
# Test: qHTS for Inhibitors of the Functional Ribonucleoprotein Complex (vRNP) of Lassa (LASV) Arenavirus: LASV Primary Screen - GLuc reporter signal (AID 1347082); also: nearly all actives have a fitted effect of over 60% in size
# Details: LASV minigenome vRNP, Gaussia luciferase reporter; series mostly up to 57.5 µM
# Potency is read from the fitted curve at half-maximal effect.
row,Structure (SMILES),Potency
1,COc1c(C)c2c(c(O)c1C/C=C(\C)CCC(=O)OCCN1CCOCC1)C(=O)OC2,inactive
2,CCn1cc(C(=O)O)c(=O)c2ccc(C)nc21,inactive
3,CCN(CC)C(=S)SSC(=S)N(CC)CC,193 nM (active)
4,CC(=O)CCCCn1c(=O)c2c(ncn2C)n(C)c1=O,inactive
5,COc1cc([C@@H]2c3cc4c(cc3[C@H](O)[C@H]3COC(=O)[C@H]23)OCO4)cc(OC)c1OC,inactive
6,OCCN1C[C@H](O)[C@@H](O)[C@H](O)[C@H]1CO,inactive
7,CC1=C(C(=O)O)N2C(=O)[C@@H](NC(=O)[C@H](N)c3ccccc3)[C@H]2SC1,inactive
8,O=c1[nH]cc(F)c(=O)[nH]1,inactive
9,CC[C@@]1(O)C(=O)OCc2c1cc1n(c2=O)Cc2cc3c(CN(C)C)c(O)ccc3nc2-1,8630 nM (active)
10,COc1cc2c(c(OC)c1OC)-c1ccc(OC)c(=O)cc1[C@@H](NC(C)=O)CC2,inactive
11,CN(C)CCC=C1c2ccccc2C=Cc2ccccc21,inactive
12,O=c1c(O)c(-c2ccc(O)c(O)c2)oc2cc(O)cc(O)c12,inactive
13,CC1(C)S[C@@H]2[C@H](NC(=O)C(C(=O)O)c3ccccc3)C(=O)N2[C@H]1C(=O)O (some centres not stated),inactive
14,CCCCNc1ccc(C(=O)OCCOCCOCCOCCOCCOCCOCCOCCOCCOC)cc1,inactive
15,COc1cc2ncnc(Nc3ccc(F)c(Cl)c3)c2cc1OCCCN1CCOCC1,inactive
16,CO[C@]12CC[C@@]3(C[C@@H]1[C@](C)(O)C(C)(C)C)[C@@H]1Cc4ccc(O)c5c4[C@@]3(CCN1CC1CC1)[C@H]2O5,inactive
17,CCCCc1oc2ccc(NS(C)(=O)=O)cc2c1C(=O)c1ccc(OCCCN(CCCC)CCCC)cc1,inactive
18,CC[C@]1(O)C[C@H]2CN(CCc3c([nH]c4ccccc34)[C@@](C(=O)OC)(c3cc4c(cc3OC)N(C=O)[C@H]3[C@@](O)(C(=O)OC)[C@H](OC(C)=O)[C@]5(CC)C=CCN6CC[C@]43[C@@H]65)C2)C1,inactive
19,Cc1cccc(Nc2ccncc2S(=O)(=O)NC(=O)NC(C)C)c1,inactive
20,CN(C)c1nc(N(C)C)nc(N(C)C)n1,inactive

row,Structure (SMILES),Potency
1,CCCCOCCOCCOCc1cc2c(cc1CCC)OCO2,inactive
2,CCN(CC)CCCC(C)Nc1ccnc2cc(Cl)ccc12 (configuration not stated),inactive
3,CN(C)C(=O)C(CCN1CCC(O)(c2ccc(Cl)cc2)CC1)(c1ccccc1)c1ccccc1,inactive
4,CC(=O)O[C@@]12CO[C@@H]1C[C@H](O)[C@@]1(C)C(=O)[C@H](O)C3=C(C)[C@@H](OC(=O)[C@H](O)[C@@H](NC(=O)OC(C)(C)C)c4ccccc4)C[C@@](O)([C@@H](OC(=O)c4ccccc4)[C@H]21)C3(C)C,inactive
5,COC(=O)C1=C(C)NC(C)=C(C(=O)OCCN(C)Cc2ccccc2)C1c1cccc([N+](=O)[O-])c1 (configuration not stated),inactive
6,Cc1cn([C@H]2C[C@H](N=[N+]=[N-])[C@@H](CO)O2)c(=O)[nH]c1=O,inactive
7,CC(C)C[C@H](NC(=O)[C@H](CCc1ccccc1)NC(=O)CN1CCOCC1)C(=O)N[C@@H](Cc1ccccc1)C(=O)N[C@@H](CC(C)C)C(=O)[C@@]1(C)CO1,485 nM (active)
8,O=C1OCCN1/N=C/c1ccc([N+](=O)[O-])o1,inactive
9,CC(C)C(=O)Nc1ccc([N+](=O)[O-])c(C(F)(F)F)c1,inactive
10,Cn1ccc2cc3c(cc21)CCN3C(=O)Nc1cccnc1,inactive
11,NC[C@H](O)c1ccc(O)c(O)c1,inactive
12,CC(C)NCC(O)COc1ccc(CCOCC2CC2)cc1 (configuration not stated),inactive
13,COCCCOc1cc(C[C@@H](C[C@H](N)[C@@H](O)C[C@H](C(=O)NCC(C)(C)C(N)=O)C(C)C)C(C)C)ccc1OC,inactive
14,NC(=O)N/N=C/c1ccc([N+](=O)[O-])o1,inactive
15,COc1cc2nc(N3CCN(C(=O)c4ccco4)CC3)nc(N)c2cc1OC,inactive
16,COc1ccc(-c2cc(=S)ss2)cc1,inactive
17,CN1CCN(CCCN2c3ccccc3Sc3ccc(Cl)cc32)CC1,inactive
18,COC(=O)Nc1nc2ccc(C(=O)c3cccs3)cc2[nH]1,inactive
19,CCC(C)(C)C(=O)O[C@H]1C[C@@H](C)C=C2C=C[C@H](C)[C@H](CC[C@@H]3C[C@@H](O)CC(=O)O3)[C@H]21,inactive

# Test: qHTS for Inhibitors of the Functional Ribonucleoprotein Complex (vRNP) of Lassa (LASV) Arenavirus: Viability assay - alamar blue signal for LASV Primary Screen (AID 1347083); also: nearly all actives have a fitted effect of over 80% in size
# Details: cell viability, alamar blue fluorescence (LASV minigenome counter-screen); series mostly up to 57.5 µM
row,Structure (SMILES),Potency
1,CCn1cc(C(=O)O)c(=O)c2ccc(C)nc21,inactive
2,CCN(CC)C(=S)SSC(=S)N(CC)CC,122 nM (active)
3,CC(=O)CCCCn1c(=O)c2c(ncn2C)n(C)c1=O,inactive
4,OCCN1C[C@H](O)[C@@H](O)[C@H](O)[C@H]1CO,inactive
5,CC1=C(C(=O)O)N2C(=O)[C@@H](NC(=O)[C@H](N)c3ccccc3)[C@H]2SC1,inactive
6,O=c1[nH]cc(F)c(=O)[nH]1,inactive
7,CC[C@@]1(O)C(=O)OCc2c1cc1n(c2=O)Cc2cc3c(CN(C)C)c(O)ccc3nc2-1,2.82 µM (active) and 1.09 µM (active)
8,COc1cc2c(c(OC)c1OC)-c1ccc(OC)c(=O)cc1[C@@H](NC(C)=O)CC2,inactive
9,CN(C)CCC=C1c2ccccc2C=Cc2ccccc21,inactive
10,O=c1c(O)c(-c2ccc(O)c(O)c2)oc2cc(O)cc(O)c12,inactive
11,CC1(C)S[C@@H]2[C@H](NC(=O)C(C(=O)O)c3ccccc3)C(=O)N2[C@H]1C(=O)O (some centres not stated),inactive
12,CCCCNc1ccc(C(=O)OCCOCCOCCOCCOCCOCCOCCOCCOCCOC)cc1,inactive
13,COc1cc2ncnc(Nc3ccc(F)c(Cl)c3)c2cc1OCCCN1CCOCC1,2220 nM (active)
14,CO[C@]12CC[C@@]3(C[C@@H]1[C@](C)(O)C(C)(C)C)[C@@H]1Cc4ccc(O)c5c4[C@@]3(CCN1CC1CC1)[C@H]2O5,inactive
15,CCCCc1oc2ccc(NS(C)(=O)=O)cc2c1C(=O)c1ccc(OCCCN(CCCC)CCCC)cc1,inactive
16,CC[C@]1(O)C[C@H]2CN(CCc3c([nH]c4ccccc34)[C@@](C(=O)OC)(c3cc4c(cc3OC)N(C=O)[C@H]3[C@@](O)(C(=O)OC)[C@H](OC(C)=O)[C@]5(CC)C=CCN6CC[C@]43[C@@H]65)C2)C1,15.3 nM (active)
17,Cc1cccc(Nc2ccncc2S(=O)(=O)NC(=O)NC(C)C)c1,inactive

row,Structure (SMILES),Potency
1,CCCCOCCOCCOCc1cc2c(cc1CCC)OCO2,inactive
2,CCN(CC)CCCC(C)Nc1ccnc2cc(Cl)ccc12 (configuration not stated),inactive
3,CN(C)C(=O)C(CCN1CCC(O)(c2ccc(Cl)cc2)CC1)(c1ccccc1)c1ccccc1,inactive
4,CC(=O)O[C@@]12CO[C@@H]1C[C@H](O)[C@@]1(C)C(=O)[C@H](O)C3=C(C)[C@@H](OC(=O)[C@H](O)[C@@H](NC(=O)OC(C)(C)C)c4ccccc4)C[C@@](O)([C@@H](OC(=O)c4ccccc4)[C@H]21)C3(C)C,inactive
5,Cc1cn([C@H]2C[C@H](N=[N+]=[N-])[C@@H](CO)O2)c(=O)[nH]c1=O,inactive
6,CC(C)C[C@H](NC(=O)[C@H](CCc1ccccc1)NC(=O)CN1CCOCC1)C(=O)N[C@@H](Cc1ccccc1)C(=O)N[C@@H](CC(C)C)C(=O)[C@@]1(C)CO1,432 nM (active)
7,O=C1OCCN1/N=C/c1ccc([N+](=O)[O-])o1,inactive
8,CC(C)C(=O)Nc1ccc([N+](=O)[O-])c(C(F)(F)F)c1,inactive
9,NC[C@H](O)c1ccc(O)c(O)c1,inactive
10,CC(C)NCC(O)COc1ccc(CCOCC2CC2)cc1 (configuration not stated),inactive
11,COCCCOc1cc(C[C@@H](C[C@H](N)[C@@H](O)C[C@H](C(=O)NCC(C)(C)C(N)=O)C(C)C)C(C)C)ccc1OC,inactive
12,NC(=O)N/N=C/c1ccc([N+](=O)[O-])o1,inactive
13,COc1cc2nc(N3CCN(C(=O)c4ccco4)CC3)nc(N)c2cc1OC,inactive
14,COc1ccc(-c2cc(=S)ss2)cc1,inactive
15,CN1CCN(CCCN2c3ccccc3Sc3ccc(Cl)cc32)CC1,inactive
16,COC(=O)Nc1nc2ccc(C(=O)c3cccs3)cc2[nH]1,54.4 nM (active)
